NS1 function inh = blocks influenza NS1 protein function; Potency, µM (highest dose often 46.1 µM); actives 0.4% (n = 270,000); calls by dose curve; further: actives are rising curves; nearly all actives have a fitted effect of over 50% in size
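Read-out: OD600 growth recovery of NS1-expressing budding yeast. Cells grown overnight at 30C in -URA glucose medium, washed, resuspended and diluted 1:100 in 2% galactose assay medium, pH 6.0. Same strain lacking NS1 served as positive control.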
Pf growth 96h = P. falciparum growth inhibition at 96 hours | P. falciparum luciferase reporter growth, 96 h | Potency, µM (doses to about 28.7 µM), usual class: inhibitors | actives 6.9% (n = 320,000)
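Parasite growth measured via integrated firefly luciferase reporter in P. falciparum. Infected erythrocytes at 2% hematocrit, 0.05% parasitemia final were treated 96 hours at 37 C under 5% CO2, and luminescence was read.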
Cycloheximide cs = counter-screen hit for Shiga toxin inhibitors, cycloheximide | actives 12% (n = 300,000) | max response, % | AID 2314 | cell reporter, cycloheximide protein synthesis inhibition counterscreen; in the data active means max response mostly above about 13%, no sharp cut-off; inactive means mostly below about 14%; further: read at 38.3 µM for the half of the compounds with a filed dose
Shiga inhibitor = Shiga toxin inhibition; Vero cells, Shiga toxin protein synthesis inhibition reporter; inhibition, % at 38.7 µM; actives 9.2% (n = 290,000); AID 2315; in the data active means inhibition mostly above about 28%, no sharp cut-off; inactive means mostly below about 43%
FBPA Giardia inh = inhibitors of Giardia lamblia fructose-1,6-bisphosphate aldolase; purified Giardia FBPA; Potency, µM (highest dose often 59.6 µM), hits mostly inhibitors; actives 0.71% (n = 290,000); further: nearly all actives have a fitted effect of over 55% in size
Target sequence (A8B2U2 whole entry, looked up): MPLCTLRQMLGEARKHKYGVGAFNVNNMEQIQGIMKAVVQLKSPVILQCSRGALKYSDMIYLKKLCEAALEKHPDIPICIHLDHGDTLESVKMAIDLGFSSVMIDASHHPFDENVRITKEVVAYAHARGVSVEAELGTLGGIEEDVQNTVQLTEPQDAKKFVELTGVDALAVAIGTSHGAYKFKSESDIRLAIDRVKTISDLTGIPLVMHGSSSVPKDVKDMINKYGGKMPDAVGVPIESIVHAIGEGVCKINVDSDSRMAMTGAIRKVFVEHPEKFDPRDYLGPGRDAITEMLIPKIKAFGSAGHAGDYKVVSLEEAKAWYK
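Giardia FBPA (40 nM reagent) was preincubated 10 min at RT with compound (up to 57.5 uM final), then substrate plus GAPDH/TPI/NAD/arsenate coupling system with diaphorase/resazurin was added; resorufin fluorescence (525/598 nm) was read after 20 min.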
Pf growth 48h = P. falciparum growth inhibition at 48 hours (one generation) | P. falciparum luciferase growth in erythrocytes, 48 h | Potency, µM (doses to about 28.7 µM), usual class: inhibitors | actives 5.9% (n = 310,000) | AID 504832
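Erythrocytes infected with P. falciparum carrying an integrated firefly luciferase reporter (2% hematocrit, 0.1% parasitemia final) were exposed to compounds in RPMI 1640 with 0.5% Albumax at 37 C, 5% CO2. Growth inhibition was scored as reduced luminescence.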
Each line names hits and unclear results; the compound was inactive in the other large screens. Only some compounds are listed: those with a hit (about 21% of all), similar ones and a draw of the others. Unless noted, the call rests on the fitted dose curve; in most records, active means well fitted curve in the direction sought with a large enough effect; inconclusive means small, poorly fitted or top-dose-only effect, or another doubt; inactive means no such curve, though single readings can be large; an effect the other way counts as inactive or inconclusive.

COc1ccc(NC(=O)COc2cccc3c2CCN(Cc2cccnc2)C3=O)c(OC)c1	Pf growth 96h 1.3µM, Pf growth 48h 5.2µM (no result: FBPA Giardia inh)
Cc1cc(O)c(-c2cc(C(=O)NCCc3ccc(S(N)(=O)=O)cc3)[nH]n2)cc1C	Pf growth 96h inconclusive, Pf growth 48h inconclusive
CCOC(=O)CSCc1cn2cc(Cl)ccc2n1	Cycloheximide cs 24 (no result: Pf growth 96h)
CCc1noc(C)c1C(=O)Nc1cc(Cl)ccc1N1CCCC1	Pf growth 96h inconclusive (no result: NS1 function inh, Cycloheximide cs, Shiga inhibitor, FBPA Giardia inh)
Clc1ccccc1NN(Cc1ccncc1)c1ccccc1Cl	none (no result: Pf growth 96h, Cycloheximide cs, Shiga inhibitor, FBPA Giardia inh, Pf growth 48h)
COc1ccc(CN2C(=NC(=O)c3ccccc3)SC3CS(=O)(=O)CC32)cc1 (configuration not stated)	none
CC(NC(=O)c1ccc2nc[nH]c2c1)c1ccccc1 (configuration not stated)	none
Cc1ccccc1NC(=O)/C(C#N)=C\c1cc(C)n(-c2ccc(C(=O)O)cc2)c1C	Pf growth 96h inconclusive, Pf growth 48h inconclusive
COC(=O)c1ccc(C(=O)OC)c(=O)[nH]1	none
CC(=O)Nc1cccc(NC(=O)CSc2ccc(-c3ccco3)nn2)c1	Pf growth 96h 9.3µM, Pf growth 48h inconclusive (no result: FBPA Giardia inh)
COc1ccc(Sc2nc3ccccc3n3c(C(F)(F)F)nnc23)cc1	Pf growth 96h inconclusive
Clc1cccc(C(c2ccc3nc[nH]c3c2)n2ccnc2)c1 (configuration not stated)	Pf growth 96h 5.4µM, Pf growth 48h 13µM (no result: NS1 function inh, Cycloheximide cs, Shiga inhibitor, FBPA Giardia inh)
CCn1cc(/C=N\NC(=O)Cc2ccc([N+](=O)[O-])cc2)c(C)n1	none
COc1ccc(-c2nc(CN3CCC(C(=O)N4CCOCC4)CC3)c(C)o2)cc1C	Pf growth 96h inconclusive, Pf growth 48h inconclusive (no result: FBPA Giardia inh)
Cc1cc(/C=C(\C#N)C(=O)Nc2ccccc2)c(C)n1-c1ccc2c(c1)OCO2	Pf growth 96h inconclusive, Cycloheximide cs 41, Shiga inhibitor 44, Pf growth 48h 12µM
CC1CC(C)CN(C(=O)COC(=O)c2cc3ccccc3cc2O)C1 (configuration not stated)	none
Cc1ccc2cc(CCNC(=O)C(C)C)c(=O)[nH]c2c1	none
COc1ccc(N2CCCC2=N)c(OC)c1	none
Cc1cccc(/C=C/C(=O)c2ccc(N3CCOCC3)cc2)c1	Cycloheximide cs 14, Shiga inhibitor 45
COc1cccc(C(=O)Nc2cccc(NC(=O)c3ccccc3Cl)c2)c1	none
O=C(c1ccc2c(c1)OCO2)N1CCC2(CC1)Oc1ccc(Cl)cc1C(=O)C21CC(c2cccnc2)=NO1 (configuration not stated)	Pf growth 96h 13µM, Pf growth 48h 12µM
CN(Cc1cc(=O)n2ccsc2n1)c1ccccc1	none
CN1CCSc2ccc(C(=O)NCc3cccc(Br)c3)cc21	Pf growth 96h inconclusive, Cycloheximide cs 11, Pf growth 48h inconclusive
O=C(CSc1nc2ccc([N+](=O)[O-])cc2s1)NC1CCS(=O)(=O)C1 (configuration not stated)	Pf growth 96h inconclusive, Pf growth 48h inconclusive (no result: NS1 function inh)
CCn1c(=NC(=O)c2ccc(S(=O)(=O)N3CCOCC3)cc2)sc2cccc(OC)c21	Pf growth 96h inconclusive, Pf growth 48h inconclusive
CCS(=O)(=O)c1nc(S(=O)(=O)c2ccc(C)cc2)c(NCC(C)C)s1	none (no result: NS1 function inh, Pf growth 96h, FBPA Giardia inh, Pf growth 48h)
CCc1ccc(Nc2nnc(SCC(=O)N(C)CC(=O)Nc3ccccc3CC)s2)cc1	Cycloheximide cs 28
COc1ccc(CN(CC2CCCO2)S(=O)(=O)c2ccc(-n3cnnn3)c(OC)c2)cc1 (configuration not stated)	none
COc1cccc(-c2nc(CSCC(=O)N3CCc4ccccc43)c(C)o2)c1	Pf growth 96h inconclusive
COc1ccc2nc(NC(=O)c3ccccc3[N+](=O)[O-])sc2c1	Cycloheximide cs 40, Shiga inhibitor 71
COC(=O)CN1C(=O)S/C(=C/c2ccc(N3CCCCC3)o2)C1=O	FBPA Giardia inh inconclusive
CC(=O)Nc1cccc(-n2nnc(SCC(N)=O)n2)c1	none
CCc1ccc(OCC(=O)NNC(=S)NC(=O)C2CCCCC2)c(Br)c1	none (no result: FBPA Giardia inh)
Cc1cc(N2CCOCC2)nc2ccc(NC(=O)CCC(=O)N3CCCC(C)C3)cc12 (configuration not stated)	Pf growth 96h inconclusive, Cycloheximide cs 54
CCc1ccc(OCC(=O)NC2CCCCC2)c(Br)c1	Pf growth 96h 12µM (no result: FBPA Giardia inh)
Cc1ccc(NC(=O)c2cnccn2)cc1C	Cycloheximide cs 34 (no result: Shiga inhibitor)
Fc1cccc(CSc2ccc(-c3ccco3)nn2)c1	Cycloheximide cs 67, Shiga inhibitor 79
CC(=O)OC(C)(C)/C=C/C(=O)C(C)(O)C1[C@H](O)C[C@@]2(C)C3CC=C4C(CC[C@@H](O)C4(C)C)[C@]3(CO)C(=O)C[C@]12C (some centres not stated)	Pf growth 96h 1.7µM, Pf growth 48h 10µM
c1ccc(-c2[nH]ncc2-c2ccnc3ccccc23)nc1	FBPA Giardia inh inconclusive (no result: NS1 function inh, Pf growth 96h, Pf growth 48h)
COC(=O)c1cc(S(=O)(=O)Nc2cccc(C)c2C)cn1C	none
COc1ccc(CN(Cc2ccc(OC)cc2)S(=O)(=O)c2ccc(-n3cnnn3)c(C)c2)cc1	Pf growth 96h 13µM, Pf growth 48h inconclusive
CC(C)c1ccc(C(=O)N2CCCN(C(=O)c3ccc(C(C)C)cc3)CC2)cc1	none
CC1(C)Cc2nc3sc4c(SCC(=O)O)ncnc4c3cc2CO1	Pf growth 96h inconclusive, Pf growth 48h 0.83µM
CC(=O)OC(C)(C)/C=C/C(=O)[C@](C)(O)[C@H]1[C@H](O)C[C@@]2(C)[C@@H]3CC=C4[C@H](C[C@H](O)C(=O)C4(C)C)[C@]3(C)C(=O)C[C@]12C	Pf growth 96h 3.3µM, Pf growth 48h 3.7µM
